A selection: hits, their analogues and other compounds. The true share with any hit is near 2.3%.
MEKK3 PB1 HTS = MEKK3-MEK5 PB1 interaction, increase or decrease; Q99759; bead-based flow cytometry, Alexa488-MEK5 binding to MEKK3; actives lie on both sides; 0 = blocked by unlabeled MEK5, 100 = vehicle; binding response (% of control), % at 10 µM; 290,000 compounds, 1.4% hits; AID 1529;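 active = binding response more than 3 SD above or below the average of its plate-row segment, actives on both sides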;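 also: Alexa488 bead fluorescence after subtracting the streptavidin-only scavenger bead signal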
MEKK2 WT-MEK5 = raises or lowers MEK5 binding to wildtype human MEKK2 PB1 domain; bead flow cytometry, Alexa488-MEK5 binding to MEKK2 WT; actives lie on both sides; 290,000 compounds, 1.1% hits; AID 1531; binding response (% of control), % at 10 µM; in the data active = binding response below about 67% or above about 130%
UBC13 inh = inhibitors of human UBC13 polyubiquitin chain formation; inhibition, % at 20 µM; 330,000 compounds, 0.47% hits; TR-FRET; P61088; in the data active = inhibition above about 45%, passing the limit was not always enough
MEKK2mut PB1 HTS = signal of MEK5 binding to mutant human MEKK2 PB1 domain; bead flow cytometry, Alexa488-MEK5 binding to MEKK2 mutant; percent response, % at 10 µM; 290,000 compounds, 0.35% hits; in the data active = percent response above about 24%, passing the limit was not always enough
MEKK2wt confirm = raises or lowers MEK5 binding to wildtype human MEKK2, retest; shares compounds with MEKK3 PB1 HTS; bead flow cytometry, Alexa488-MEK5 binding to MEKK2 WT; actives lie on both sides; binding response (% of control), % at 10 µM; 5,900 compounds, 2.4% hits; AID 1892; in the data active = binding response below about 16% or above about 210%; inactive = in between
MEKK2mut-MEK5 = signal of MEK5 binding to mutant human MEKK2, retest | shares compounds with MEKK3 PB1 HTS | bead flow cytometry, Alexa488-MEK5 binding to MEKK2 mutant | percent response, % at 10 µM | 5,900 compounds, 2% hits | AID 1893; in the data active = percent response mostly above about 71%, no sharp cut-off; inactive = mostly below about 38%;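 also: higher means compound restores mutant binding toward wildtype level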
MEKK3 confirm = confirmation of inhibitors of MEK5 binding to human MEKK3; shares compounds with MEKK3 PB1 HTS; bead flow cytometry, Alexa488-MEK5 binding to MEKK3; hits give low values; binding response (% of control), % at 10 µM; 5,900 compounds, 1.8% hits;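 active = binding response below 72% of control, or above a set upper limit, though filed actives all read lower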;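 also: 100% = DMSO only wells and 0% = binding blocked by excess unlabeled MEK5; lower values mean stronger disruption of MEK5 binding to MEKK3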
Starred values were filed as active, the others as inactive; · = no result given; [ ] = another dose, or the depositor's remark.

SMILES	MEKK3 PB1 HTS	MEKK2 WT-MEK5	UBC13 inh	MEKK2mut PB1 HTS	MEKK2wt confirm	MEKK2mut-MEK5	MEKK3 confirm
Nc1ccc(Br)cc1C(=O)O	102.0	103.0	-4.0	0.0	·	·	·
CCOC(=O)c1cn(Cc2ccccc2)nn1	131.0*	101.0	-2.8	0.0	100.0	-3.0	105.0
Cc1cccn2c(=O)c(/C=C(\C#N)C(=O)NC3CCS(=O)(=O)C3)c(N3CCC(C)CC3)nc12 (configuration not stated)	131.0*	104.0	-3.5	-1.0	102.0	-1.0	105.0
O=c1cc(CN2CCCCC2)nc(C2CC2)[nH]1	99.0	102.0	1.6	0.0	·	·	·
CCc1ccc(C(=O)NNC(=O)[C@H](C)NC(=O)c2ccco2)cc1	·	·	-10.0	·	·	·	·
CCCn1c(SC(C(=O)Nc2cccc(OC)c2)c2ccccc2)nc2ccccc2c1=O (configuration not stated)	142.0*	110.0	3.3	0.0	96.0	-5.0	97.0
Cc1ccccc1C(=O)NNc1ncnc2c1cnn2C	92.0	96.0	8.2	-4.0	·	·	·
C#CCOCCOCCOCCNc1nc(N2CCN(C(=O)CCCCCCCCCCNC(=O)[C@H](CO)n3cc(CCCSC)nn3)CC2)nc(N2CCN(C(=O)CCCCCCCCCCNC(=O)[C@@H]([C@H](C)O)n3cc(C)nn3)CC2)n1	·	·	11.0	·	·	·	·
CC(=O)NS(=O)(=O)c1ccc(NC(=S)NC(=O)COc2ccccc2C)cc1	139.0*	106.0	18.4	0.0	92.0	-6.0	98.0
CC(C)c1ccccc1NC(=O)COc1ccc2c(=O)c(Oc3ccc4ccccc4c3)coc2c1	184.0*	104.0	4.5	0.0	101.0	0.0	101.0
N=c1n(CC(=O)c2ccc(Br)s2)c2ccccc2n1Cc1ccccc1	102.0	158.0*	17.7	39.0	145.0	11.0	100.0
COc1ccc(C(=O)Nc2ccnn2C2CCN(C(=O)C3CCOC3)CC2)cc1 (configuration not stated)	99.0	103.0	-0.6	8.0	·	·	·
CCOC(=O)c1ccc(N2CN(CC)CNC2=S)cc1	130.0*	107.0	9.5	1.0	105.0	1.0	103.0
Cc1nc(C)c(C(=O)NNS(=O)(=O)c2ccccc2)s1	140.0*	107.0	-24.8	0.0	100.0	0.0	103.0
CC1CN(S(=O)(=O)c2cccc(C(=O)Nc3ccccc3N3CCCC3)c2)CC(C)O1 (configuration not stated)	·	·	-3.3	·	·	·	·
Cc1ccc(CN2CCNC(=O)C2CC(=O)NCCCn2ncc3ccccc32)o1 (configuration not stated)	105.0	115.0	·	4.0	·	·	·
CN(Cc1nc2ccccc2c(=O)[nH]1)C(=O)COc1ccccc1Cc1ccccc1	·	·	11.9	·	·	·	·
CCCCCCN(C(=O)CCl)c1ccccc1	41.0*[inhibitor]	48.0	-7.7	-44.0	94.0	-3.0	99.0
O=C(NC1CCN(Cc2ccccc2)C1)c1cc(COc2ccc(F)cc2F)on1 (configuration not stated)	102.0	125.0	7.6	13.0	·	·	·
O=C(Nc1ccccc1)/C(=C\c1ccncc1)NC(=O)c1ccccc1	131.0*	120.0	-0.9	6.0	96.0	-2.0	94.0
COc1ccc(C2c3ccc4ccccc4c3Oc3ncn(CCN4CCOCC4)c(=N)c32)cc1 (configuration not stated)	108.0	179.0*	4.4	24.0	172.0	42.0	112.0
Nc1ccc(-c2ccc(N)c(C(=O)O)c2)cc1C(=O)O	44.0*[inhibitor]	46.0*[inhibitor]	-8.8	-12.0	102.0	-3.0	102.0
COc1ccc(C(=O)CSc2ccc(-c3ccccc3)nn2)cc1	95.0	97.0	4.0	6.0	·	·	·
Fc1ccc(NC(=S)Nc2ccc3nccnc3c2)cc1	130.0*	118.0	-15.7	1.0	101.0	-5.0	101.0
CN(CC(=O)Nc1cccc(F)c1)C(=O)C1(c2ccccc2)CC1	·	·	-15.4	·	·	·	·
CSc1nnc(NC(=O)c2cc(=O)c3cc(C)cc(C)c3o2)s1	78.0	84.0	-7.7	-19.0	·	·	·

Screening data: PubChem, several laboratories
